The values below come from PubChem BioAssay AID2315 (National Center for Advancing Translational Sciences (NCATS), 2010).

Molecules are shown by their SMILES. Screen size: about 290,000 compounds; about 27,000 (9.3%) were called active. The list comes from a sample in which actives are over-represented; it also holds similar structures and randomly drawn compounds. A number with no mark means an inactive call. No stated cut-off is given here; in the data, active means inhibition mostly above about 28% (no sharp cut-off); inactive means mostly below about 43%.

The assay can be described thus: A qHTS for Small Molecule Inhibitors of Shiga Toxin. On inhibition: 0% is about no effect. The conditions noted are these: Vero cells, Shiga toxin protein synthesis inhibition reporter; at 38.7 µM, hits give high values. For orientation: Quantitative high-throughput screening tests each substance at several concentrations.
As to `Cc1ccccc1N1CCN(C2CCCN(C(=O)c3cn4c(C)cccc4n3)C2)CC1` (stereo not given), the inhibition was -3.16%.

Regarding `COc1ccc(Nc2ncnc3sc(C)cc23)cc1`, the inhibition is 56.1% (active). As for `CC(CO)NCC12CC3CC(CC(C3)C1)C2` (stereo not given), the figure is 2.32%. On to `Oc1ccc(C2Nc3cccc4cccc(c34)N2)cc1`, for which the inhibition is -4.55%.

Take `CCc1nc2sc(C(=O)O)c(N)c2c2c1CCCC2`: the inhibition was -12.9%.

For the compound `Cc1cc(C)c[n+](-c2nc3ccccc3nc2[N-]S(=O)(=O)c2cccs2)c1`, the inhibition was 1.54%. The same measure for `O=C1CCC/C(=N\NC(=O)NC2CCCCC2)C1`: -0.774%; for `Cc1cccc(C(=O)N2CCCC(Nc3ccc(C(C)C)cc3)C2)n1` (stereo not given): 19.6%; for `O=C(CNCc1ccc(F)cc1)Nc1ccccc1-c1ccccc1`: -4.12%. As for `COc1ccc(-c2onc3ccc(C(C)=O)cc23)cc1`, the figure is -4.4%. Regarding `COc1cc(/C=C2\C(=N)N3N=C(CC(=O)N4CCOCC4)SC3=NC2=O)cc(OC)c1OC`, the inhibition is -7.7%. As for `Cc1cc(C)c2c3c(sc2n1)C(c1ccccc1)C(C#N)=C(N)O3` (stereo not given), the figure is 16.2%.

For the compound `O=C(Cc1cccc2ccccc12)NNC(=O)Nc1ccc(Cl)cc1`, the inhibition was 62.1%. As for `COCCCNC(=O)c1ccc2c(c1)ncn2-c1ccccc1OC`, the figure is 41.9%; as for `O=C(NCC(=O)N1CCC2(CC1)NCCc1[nH]cnc12)c1ccc(Br)cc1`, -10%. As to `CC(C)c1ccc(NC(=O)NC2CCCCC2)cc1`, the inhibition was 107% (active). The same measure for `Cc1cccc(N2CCN(c3ccc(C(N)=O)cc3[N+](=O)[O-])CC2)c1C`: 5.45%; for `Cc1ccc(NC(=O)Cc2nnc(SCC(=O)Nc3nncs3)n2C)cc1`: -6.25%. Consider `COc1ccc(CCNC(=O)c2c(C)nn(-c3ccccc3)c2Cl)cc1`, for which the inhibition was 15.3%. The same measure for `O=C(CNC(=O)c1ccc(Br)o1)Nc1ccccc1`: -4.27%; for `CCc1ccc(NC(=O)N[C@H](C(=O)O)C(C)CC)cc1` (stereo not given in full): -3.77%; for `COc1cccc(/C=C/C(=O)Nc2ccc3c(c2)OCCO3)c1`: 70.9% (active). For the compound `CN(C)CCNC(=O)c1[nH]nc2c1CCc1ccccc1-2`, the inhibition was 35.7%. As for `Cn1c(Nc2ccccc2)cc(=O)n(C)c1=O`, the figure is -6%; as for `COc1ccc(CC(=O)Nc2c(C(N)=O)oc3ccccc23)cc1`, 9.35%. As for `CC(C)OCCCNC(=S)N1CCC(C(=O)c2ccc3c(c2)OCCO3)CC1`, the figure is -16.4%; as for `CCCN(CCC)c1ccc(C(O)c2nnc(-c3ccccc3)o2)cc1` (stereo not given), 29.6%; as for `Cc1cc(C(=O)NNC(=S)NC(C)c2ccccc2)cs1` (stereo not given), 8.77%.

Consider `COc1ccc(CNC(=O)[C@H](Cc2c[nH]c3ccccc23)NC(C)=O)cc1OC`, for which the inhibition was -6.62%. Turning to `Cc1cccc(OCC(=O)NCC(=O)N/N=C/c2ccc(N(C)C)cc2)c1`, the inhibition was -12.5%. The same measure for `COc1ccc(CCNC(=O)CCc2cn(C)c3ccccc23)c(OC)c1`: -3.65%; for `Cc1nnc(NC(=O)C(c2ccccc2)c2ccccc2)s1`: -9.41%; for `O=C(NC(=S)NC1CCCCC1)c1ccc(Cl)cc1`: -12.4%. The same measure for `COc1nc(-c2ccc(Cl)cc2)ccc1-c1noc(-c2cccs2)n1`: -10.5%; for `COc1ccc(N(Cc2ccccc2)S(=O)(=O)c2cccc(C(=O)O)c2)cc1`: -12.2%. The same measure for `Cc1cc(C(=O)N/N=C/c2ccccc2[N+](=O)[O-])c(C)o1`: 72.5% (active); for `Cc1cnc(C(=O)OCc2c(C)cc(C(C)(C)C)cc2C)cn1`: -2.67%; for `CC1CCCCC1NC(=O)c1cn(C)c2ccc(S(=O)(=O)N3CCOCC3)cc2c1=O` (stereo not given): -15.7%. In the case of `Cc1ccc(-c2cc(C(=O)N/N=C/C=C/c3ccco3)c3ccccc3n2)cc1C`, the inhibition is 92.8%. As for `COC(=O)c1cccc(C(=O)N2CCCC(Nc3ccc4c(c3)OCCO4)C2)c1` (stereo not given), the figure is 2.25%; as for `Cc1ccc(CNC(=O)C(=O)c2cn(CC(=O)N3CCCC3)c3ccccc23)cc1`, 35.1% (active).

With `COc1ccc(C(=O)NC(=S)Nc2ccccc2N2CCN(S(C)(=O)=O)CC2)cc1OC`, the inhibition was -2.05%.

Consider `O=C(NCCN1CCOCC1)c1c(F)c(F)c(F)c(F)c1F`, for which the inhibition is 33.6%. As for `COc1ccc(NC(=O)CSc2ncnc3[nH]ncc23)cc1`, the figure is -13.5%; as for `COc1ccc(-c2nc(CS(=O)CC(=O)NCc3ccccc3)c(C)o2)cc1OC` (stereo not given), -3.29%. The same measure for `Nc1ccc2nn(-c3ccc(Cl)cc3)nc2c1`: 99% (active); for `O=C(/C=C/c1ccco1)NC(=S)N1CCCCC1`: 47.5% (active); for `O=C(CSC(=S)N1CCOCC1)c1cc(Br)cc(Br)c1O`: -11.8%. The same measure for `CC(C)Cc1nnc(NC(=O)CCc2ccccc2)s1`: 7.6%; for `CCc1ccc(OCC(=O)N(Cc2ccccc2)C2CCS(=O)(=O)C2)cc1` (stereo not given): -3.9%; for `CCOc1ccc(OCc2ccc(C(=O)Nc3cccc(C)n3)o2)cc1`: 42% (active).

Regarding `O=[N+]([O-])c1ccccc1Nc1ccc(O)cc1`, the inhibition is -30.1%. The same measure for `N#Cc1ccccc1S(=O)(=O)N1CCN(C(=O)c2cc(-c3ccccc3)nn2-c2ccccc2)CC1`: 15.4%; for `Cc1ccc(-n2c(C)nnc2SCC(=O)NC2CC2)cc1`: -29.3%. The same measure for `COc1ccc(NS(=O)(=O)c2ccc3oc(SCC(N)=O)nc3c2)cc1`: -13.2%.

For the compound `COc1ccc(S(=O)(=O)N(C)C)cc1NC(=O)CSc1ncccn1`, the inhibition is -6.2%. The same measure for `CCN(CC)CCCNC(=O)c1cc(-c2cccc(Cl)c2)on1`: -7.26%; for `N#Cc1c(-c2ccc(F)cc2)nc(-c2ccccc2)[nH]c1=O`: -4.47%. For the compound `CCOC(=O)c1c(C)[nH]c(C(=O)NCCN2CCOCC2)c1C`, the inhibition was 2.41%. The same measure for `Cc1ccc(S(=O)(=O)N2CCCC(C(=O)N3CCN(C)CC3)C2)cc1` (stereo not given): -6.59%. As for `Cc1cnc(NC(=O)CSc2nnc(-c3ccc(Cl)cc3Cl)n2N)s1`, the figure is 20.9% (active); as for `N#C/C(=C/c1ccc(-c2ccccc2[N+](=O)[O-])o1)C(=O)NCCN1CCCCC1`, 6.58%. Turning to `Cc1cccn2c(=O)c3cc(C(=O)NCCN4CCOCC4)c(=N)n(Cc4cccnc4)c3nc12`, the inhibition is -22.4%. As for `COC(=O)[C@@H]1CCCN1C(=O)c1cc(COc2cccc3cccnc23)on1`, the figure is 18.1%; as for `CC(C)Cn1c(=O)c2ccccc2n2c(CCC(=O)NCc3ccccn3)nnc12`, 17.2%. In the case of `COc1cccc(NC(=O)CN(C)C(=O)Cc2ccc(Cl)cc2Cl)c1`, the inhibition is -4.77%.

In the case of `O=C(Nc1cccc(-c2cccc(Cl)c2)c1)C1CCN(C2CCC2)CC1`, the inhibition was 18.3%. As for `CCN1CCN(Cc2c(O)ccc3c(=O)c(-c4ccc(OC)c(OC)c4)c(C(F)(F)F)oc23)CC1`, the figure is 21.4% (active); as for `COc1ccc(C(=O)Nc2ccnn2C2CCN(Cc3ccncc3)CC2)cc1`, -4.63%. The same measure for `COc1ccc(-c2n[nH]c3c2CN(C(=O)c2ccc(F)cc2)CC3)cc1`: -7.56%; for `COc1ccc(S(=O)(=O)Nc2ccc3c(c2)OCO3)cc1Cl`: -1.27% (active).

As for `O=C(CC1NCCNC1=O)Nc1ccc(Oc2ccccc2)cc1` (stereo not given), the inhibition is 61.1% (active).

For `CCOC(=O)c1c(S(=O)(=O)Nc2cccc(Cl)c2)c(C)n(C)c1C`, the inhibition is -10.6%. As for `CC(=NCc1ccco1)c1c(C(F)(F)F)[nH]n(-c2nc3ccccc3s2)c1=O`, the figure is 122% (active); as for `COc1cccc(-c2nnc(N(C)C(=O)c3ccno3)s2)c1`, 30.2%; as for `Cc1cccc(CSc2nnc(Cn3c(=O)sc4ccccc43)n2C)c1`, -3.45%. The same measure for `CC(=O)Nc1ccc(NC(=O)c2sc3nc4c(c(-c5ccc(C)cc5)c3c2N)CCC4)cc1`: -4.09%; for `Cc1ccc(S(=O)(=O)NCC2CCC(C(=O)N3CCOCC3)CC2)cc1` (stereo not given): -3.33%; for `COc1ccc2cc(C(=O)C3CCCN(C(=O)c4sc(C)nc4C)C3)ccc2c1` (stereo not given): 15.6%.

On to `CC(=O)N1c2ccc(S(=O)(=O)N3CCC(C(=O)NCc4ccc(F)cc4)CC3)cc2CC1C` (stereo not given), for which the inhibition is -3.9%. The same measure for `Cc1nnc(NCCO)c2ccccc12`: 10.4%; for `CCCC[C@]12Cc3cc(OC)c(OC)cc3C(O1)C1=C(CC3(CCCCC3)OC1=O)O2`: “inactive”; for `CCCCc1nc(SCC(=O)Nc2nnc(C(C)C)s2)n[nH]1`: 24%. As for `Cc1cc(=O)[nH]c(Nc2cccc(Br)c2)n1`, the figure is -10.8%; as for `O=C(NCc1ccccn1)C1CCN(S(=O)(=O)c2ccc(Br)cc2)CC1`, -33.7%. With `O=C(CNC(=O)c1ccc(F)cc1)c1ccccc1`, the inhibition was 90.2% (active). As for `Cc1ccnc(NC(=O)c2ccoc2C)c1`, the figure is 62.3% (active); as for `Cc1cc(C)c2nc(N3CCC(C(=O)NCCN4CCOCC4)CC3)sc2c1`, 17.8%; as for `COc1cccc(OCC(=O)Nc2ccccc2C(N)=O)c1`, 75.1% (active).

`O=C(CCS(=O)(=O)Cc1ccccc1)Nc1ccc2c(c1)OCCO2`: the inhibition was -14.4%. As for `CCN(Cc1ccncc1)C(=O)CCc1ccccc1`, the figure is -7.55%.

Turning to `CCc1ccc2c(c1)C1(NN=C(c3ccccc3)S1)C(=O)N2` (stereo not given), the inhibition is 105% (active). As for `O=c1c(-c2cccc(Cl)c2)c[nH]n1-c1ccccc1`, the figure is 77.1% (active); as for `CN(Cc1ccccc1Cl)C(=O)C1CCC(=O)N(CCc2cccc(F)c2)C1` (stereo not given), 2.46%; as for `O=C(Nc1ccccc1)N1CCN(C(=O)Nc2ccccc2)CC1`, 14.4%.

By inhibition is commonly meant the relative decrease from the control value, in per cent.
